{"source": "PubChem BioAssay (EPA / NIEHS)", "note": "The source made the active and inactive calls. The calls were made as follows: active = hit-call score of the fitted dose curve at least 0.9, where 1 is the maximum; inactive = score below 0.9."}
{"experiment": "APR_HepG2_NuclearSize_72hr: Apredica 72-hour HepG2 Assay for Nuclear Size (AID 2282925)", "details": "high-content imaging, actives raise or lower the signal", "procedure": "APR_HepG2_72hr is a cell-based, multiplexed-readout assay that uses HepG2, a human liver cell line, with measurements taken at 72 hours after chemical dosing in a 384-well plate.APR_HepG2_NuclearSize_72hr is one of 10 assay component(s) measured or calculated from the APR_HepG2_72hr assay. It is designed to make measurements of cell phenotype, a form of morphology reporter, as detected with fluorescence intensity signals by HCS Fluorescent Imaging technology.Data from the assay component APR_HepG2_NuclearSize_72hr was analyzed into 1 assay endpoint. This assay endpoint, APR_HepG2_NuclearSize_72hr, was analyzed with bidirectional fitting relative to DMSO as the negative control and baseline of activity. Using a type of morphology reporter, measures of all nuclear dna for gain or loss-of-signal activity can be used to understand the signaling at the nuclear-level. Furthermore, this assay endpoint can be referred to as a primary readout, because this assay has produced multiple assay endpoints where this one serves a signaling function. To generalize the intended target to other relatable targets, this assay endpoint is annotated to the cell morphology intended target family, where the subfamily is organelle conformation.\nCells were treated with dimethyl sulfoxide (DMSO) as a solvent control at a final concentration of 0.5% v/v or with compounds in DMSO with a resulting final DMSO concentration of 0.5% v/v. Compound treatment was done at concentrations of 0.39, 0.78, 1.56, 3.12, 6.24, 12.5, 25, 50, 100, and 200 uM in duplicate on each plate. Cells were treated with compounds for 1, 24, or 72 hr. Carbonyl […] m-chloro-phenylhydrazone (CCCP) and taxol were used as positive controls for mitochondrial function and cytoskeletal stability, respectively; DMSO served as the negative control for this experiment. Cells were fixed by the direct addition of 50 uL formaldehyde in Hank's Balanced Salt Solution (HBSS) to a final concentration of 3.7%. After incubation in the fixation medium for 30 min at room temperature (293-298 K), cells were rinsed twice with HBSS and treated with cell permeabilization buffer (16 uL of 0.5% Triton X-100) for 10 min at room temperature (293-298 K) before labeling. For mitochondrial membrane potential and mitochondrial measurements, pre-fixed cells were incubated with 50 uL of MitoTracker Red CMXRos (Invitrogen) at a concentration of 250 nM for 30 min before fixation. In the remaining cases, post-fixed cells were labeled by incubation with a multiplexed mixture of primary antibodies in HBSS for 60 min at room temperature (293-298 K) to detect immunoreactivity of c-Jun (1:500), phospho-histone H3 (1:100), phospho-histone H2A.x (1:200), p53 (1:400), alpha-tubulin (1:200) and Hoechst 33342 (2 ug/mL). Cells were labeled for multiplexed imaging on two separate plates: a) Hoechst 33342, MitoTracker Red, phospho-histone H3, and alpha-tubulin, and b) Hoechst 33342, phospho-histone H2A.x, and c-Jun. A final rinse with HBSS (50 uL) was performed before analysis. The primary and secondary antibodies for the proteins were phospho-histone H3 (rabbit anti-phospho-histone H3 and FITC-donkey anti-rabbit IgG), phospho-histone H2A.x (mouse anti-phospho-histone H2A.x and FITC-donkey anti-mouse IgG), c-Jun (rabbit anti-phospho-c-Jun and Cy3-donkey anti-rabbit IgG), p53 (sheep anti-p53 and Cy5-donkey anti-sheep IgG), alpha-tubulin (mouse anti-alpha-tubulin and Cy5-donkey anti-mouse IgG). These antibodies are available as the CellCiphr HepG2 assay kit (Millipore).Digital images of each well were captured using a Cellomics ArrayScan VTI (Thermo Scientific Cellomics) (0.8 NA objective, 0.63x optical coupler, and XF-93 filter set) at 20x magnification. The images were acquired using the autofocus feature of the ArrayScan instrument, which entails the following steps. First, the camera focuses on channel 1 (Hoechst 33342), where nuclei are identified. Second, a Z offset of 1 um is used for capturing mitochondria (MitoTracker Red). […]"}
{"smiles": "CC(C)(C)CC(C)(C)c1ccc(O)c(-n2nc3ccccc3n2)c1", "AC50": "80.4 µM (active)"}
{"smiles": "CCCOc1sc(C(=O)N2CCC(c3cc(CN)ccc3F)CC2)c(C)c1Br", "AC50": "97.5 µM (active)"}
{"smiles": "CCC(C)(C)C1CCC(O)CC1", "note": "(stereo not given)", "outcome": "inactive"}
{"smiles": "c1ccc2cc3c(ccc4ccccc43)cc2c1", "outcome": "inactive"}
{"smiles": "CCCOC(=O)c1ccc(O)cc1", "outcome": "inactive"}
{"smiles": "CCCCCCCCCCCCc1ccccc1S(=O)(=O)O", "outcome": "inactive"}
{"smiles": "CN1CCN(c2ccccc2/C=C2\\SCCN(c3ccc(Cl)c(Cl)c3)C2=O)CC1", "AC50": "5.01 µM (active)"}
{"smiles": "CC[C@H](C)[C@@H](C(=O)O)n1sc2ccccc2c1=O", "outcome": "inactive"}
{"smiles": "O=c1c(-c2ccc(O)cc2)coc2cc(O)ccc12", "outcome": "inactive"}
{"smiles": "O=C(O)c1ccccc1C(c1ccc(O)cc1)c1ccc(O)cc1", "outcome": "inactive"}
{"smiles": "ClC1=C(Cl)C(Cl)(Cl)C(Cl)=C1Cl", "outcome": "inactive"}
{"smiles": "CC(C)(C)c1cccc(C(C)(C)C)c1O", "outcome": "inactive"}
{"smiles": "OC1CCCCC1", "outcome": "inactive"}
{"smiles": "O=C(OCCOCCOC(=O)c1ccccc1)c1ccccc1", "outcome": "inactive"}
{"smiles": "Oc1cccc(O)c1", "outcome": "inactive"}
{"smiles": "CCCCOCCO", "outcome": "inactive"}
{"smiles": "CCc1ccc(CCOc2ccc(CC3SC(=O)NC3=O)cc2)nc1", "note": "(stereo not given)", "outcome": "inactive"}
{"smiles": "CC(C)(C)c1ccc(O)c(C(C)(C)C)c1", "outcome": "inactive"}
{"smiles": "CC#C[C@]1(O)CC[C@H]2[C@@H]3CCC4=CC(=O)CCC4=C3[C@@H](c3ccc(N(C)C)cc3)C[C@@]21C", "outcome": "inactive"}
{"smiles": "COC(=O)CCCCC(=O)OC", "outcome": "inactive"}
{"smiles": "OCCC(F)(F)C(F)(F)C(F)(F)C(F)(F)C(F)(F)C(F)(F)F", "outcome": "inactive"}
{"smiles": "CCN(CC)CCNc1ccc(CNC=O)c2sc3ccc(OC)cc3c(=O)c12", "outcome": "inactive"}
{"smiles": "NC(=O)N(O)[C@@H]1C=C[C@H](Oc2cccc(Oc3ccc(F)cc3)c2)C1", "outcome": "inactive"}
{"smiles": "CCOC(=O)CC(O)(CC(=O)OCC)C(=O)OCC", "outcome": "inactive"}
{"smiles": "Cc1cc(CCN2CCN(c3nsc4ccccc34)CC2)cc2c1NC(=O)CC2(C)C", "outcome": "inactive"}
{"smiles": "C[C@@H]1C[C@H]2[C@@H]3CCC4=CC(=O)C=C[C@]4(C)[C@@]3(F)[C@@H](O)C[C@]2(C)[C@@]1(O)C(=O)COP(=O)(O)O", "AC50": "1.84 µM (active)"}
{"smiles": "CCCCCCC(=O)O", "outcome": "inactive"}
{"smiles": "CCC(=C(c1ccc(O)cc1)c1ccc(OCCN(C)C)cc1)c1ccccc1", "outcome": "inactive"}
{"smiles": "CCCCCCCCOC(=O)CCCCCCCCC(=O)OCCCCCCCC", "outcome": "inactive"}
{"smiles": "Oc1cc2ccccc2c2ccccc12", "outcome": "inactive"}
{"smiles": "COc1ccc([N+](=O)[O-])cc1N", "outcome": "inactive"}
{"smiles": "CC(C)(C)c1cc(C(C)(C)C)c(O)c(C(C)(C)C)c1", "outcome": "inactive"}
{"smiles": "C#C[C@]1(O)CC[C@H]2[C@@H]3CCC4=CC(=O)CC[C@@H]4[C@H]3CC[C@@]21C", "outcome": "inactive"}
{"smiles": "CN(C)C=O", "outcome": "inactive"}
{"smiles": "COCC(C)O", "note": "(stereo not given)", "outcome": "inactive"}
{"smiles": "CC(O)CO", "note": "(stereo not given)", "outcome": "inactive"}
{"smiles": "CCCCCCCCCCCCN1CCCC1=O", "outcome": "inactive"}
{"smiles": "O=C(O)Cc1cc(I)c(Oc2cc(I)c(O)c(I)c2)c(I)c1", "outcome": "inactive"}
{"smiles": "CCCCC[C@H](O)CC(=O)CCc1ccc(O)c(OC)c1", "outcome": "inactive"}
{"smiles": "N#C[C@@H]1CC(F)(F)CN1C(=O)CNC1CC2CCC(C1)N2c1ncccn1", "note": "(stereo not given in full)", "outcome": "inactive"}
